In PubChem BioAssay (NCI) one finds growth inhibition data, which are given here for nine compounds.

Test [1] in a line: NCI Yeast Anticancer Drug Screen. Data for the rad50 strain (AID 155).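 Also: 0% = growth of vehicle-only cultures of the same strain.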 The following applies: S. cerevisiae rad50 strain growth inhibition, active compounds read high. In a few lines:
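Compounds were tested on a yeast strain with an engineered DNA damage repair alteration; the reported value is growth inhibition normalised to vehicle treatment.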

Test [2] in a line: NCI Yeast Anticancer Drug Screen. Data for the mec2-1 strain (AID 157). Conditions: S. cerevisiae mec2-1 strain, active compounds read high. In a few lines:
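Cells of the genetically defined mec2-1 yeast strain are incubated with test compound. Inhibition of growth is calculated against vehicle-treated controls.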

A short description of test [3]: NCI Yeast Anticancer Drug Screen. Data for the sgs1 mgt1 strain (AID 161).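 Also: 0% = growth of cultures given vehicle only.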 Conditions: S. cerevisiae sgs1 mgt1 strain, active compounds read high. In a few lines: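 Read-out: growth inhibition vs vehicle controls. Cells: mutant yeast strain deficient in DNA damage repair.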
The nature of test [4]: NCI Yeast Anticancer Drug Screen. Data for the cln2 rad14 strain (AID 165).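 Also: 0% = growth equal to vehicle treated cultures.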 The following applies: S. cerevisiae cln2 rad14 strain, active compounds read high. Summed up: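 The screen exposed genetically defined yeast (cln2 rad14) to test compounds and scored growth inhibition relative to vehicle-treated controls.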
Test [5] can be described thus: NCI Yeast Anticancer Drug Screen. Data for the bub3 strain (AID 167). Conditions: S. cerevisiae bub3 mutant strain, active compounds read high. Summed up:
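Growth of a checkpoint-deficient yeast mutant is measured after compound exposure. Values represent inhibition relative to vehicle.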

A short description of test [6]: NCI Yeast Anticancer Drug Screen. Data for the mlh1 rad18 strain (AID 175). Conditions: S. cerevisiae mlh1 rad18 strain growth inhibition, active compounds read high. In a few lines:
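Compound-treated yeast growth, normalised to vehicle controls. Strain bears defined DNA repair mutations.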

Setting [7] is: at 5.0 µM (retest, dose inferred, filed as 0.5).
The mark [8] stands for this setting: at 50.0 µM (retest, dose inferred, filed as 5.0).

The panel holds about 79,000 compounds, 15% with a hit somewhere; the sample as a whole holds those more often. Unmarked numbers belong to inactive results. Active and inactive are the calls of the source. Rule as the data show it: active = growth inhibition above about 70%; inactive = the rest.

Consider `CCCCCCCCCCCCCCCCCC[N+]1(C)CCC[N+](C)(CCCCCCCCCCCCCCCCCC)CC1` (configuration not stated), for which the growth inhibition in test [1] (setting [7]) was 2%; in test [1] (setting [8]) it was 26%; in test [1] (at 50.0 µM), 41.8%; in test [2] (setting [7]) it was -3%; in test [2] (setting [8]) it was 17%; in test [2] (at 50.0 µM) it was 83.4% (active). In addition, the growth inhibition in test [3] (setting [7]) is 2%; in test [3] (setting [8]) it was 53%; in test [3] (at 50.0 µM), 47%; in test [4] (setting [7]), 0%; in test [4] (setting [8]), 3%; in test [4] (at 50.0 µM), 7.9%. The growth inhibition in test [5] (setting [7]) is 0%; in test [5] (setting [8]), 77% (active); in test [5] (at 50.0 µM), 50.6%; in test [6] (setting [7]), 2%; in test [6] (setting [8]), 24%; in test [6] (at 50.0 µM), 84% (active).

`NC1CCCCC1N.O=C([O-])c1ccc(N=Nc2cccc([N+](=O)[O-])c2)cc1O.O=C([O-])c1ccc(N=Nc2cccc([N+](=O)[O-])c2)cc1O.[Pt+4]`: the growth inhibition in test [1] (setting [7]) is 15%; in test [1] (setting [8]), 23%; in test [1] (at 50.0 µM) it was -2.95%; in test [2] (setting [7]) it was 18%; in test [2] (setting [8]), 36%; in test [2] (at 50.0 µM), -2.45%. Further, the growth inhibition in test [3] (setting [7]) was -20%; in test [3] (setting [8]), 36%; in test [3] (at 50.0 µM), 3%; in test [4] (setting [7]), -8%; in test [4] (setting [8]), 20%; in test [4] (at 50.0 µM) it was -18.6%. Moreover, the growth inhibition is 28% in test [5] (setting [7]); 45% in test [5] (setting [8]); -19.4% in test [5] (at 50.0 µM); 25% in test [6] (setting [7]); 34% in test [6] (setting [8]); 6.8% in test [6] (at 50.0 µM).

As for `CN=S(=O)(OCCCCOS(=O)(=NC)c1ccccc1)c1ccccc1` (configuration not stated), the growth inhibition in test [1] (setting [7]) is 16%; in test [1] (setting [8]), 26%; in test [1] (at 50.0 µM), 47.6%; in test [2] (setting [7]) it was 9%; in test [2] (setting [8]), 8%; in test [2] (at 50.0 µM) it was -2.25%. Further, the growth inhibition is 20% in test [3] (setting [7]); 28% in test [3] (setting [8]); -18.1% in test [3] (at 50.0 µM); 8% in test [4] (setting [7]); 10% in test [4] (setting [8]); -12.4% in test [4] (at 50.0 µM). Moreover, the growth inhibition in test [5] (setting [7]) was 11%; in test [5] (setting [8]), 10%; in test [5] (at 50.0 µM), -29.3%; in test [6] (setting [7]) it was 39%; in test [6] (setting [8]), 40%; in test [6] (at 50.0 µM), -52.3%.

Turning to `COc1ccccc1NC(=O)CSC(N)=O`, the growth inhibition was 5% in test [1] (setting [7]); 24% in test [1] (setting [8]); 71% (active) in test [1] (at 50.0 µM); 4% in test [2] (setting [7]); 42% in test [2] (setting [8]); 61.8% in test [2] (at 50.0 µM). In addition, the growth inhibition in test [3] (setting [7]) is 3%; in test [3] (setting [8]), 24%; in test [3] (at 50.0 µM), 92.5% (active); in test [4] (setting [7]) it was 5%; in test [4] (setting [8]), 7%; in test [4] (at 50.0 µM) it was 58%. The growth inhibition in test [5] (setting [7]) was 4%; in test [5] (setting [8]), 66%; in test [5] (at 50.0 µM), 88.2% (active); in test [6] (setting [7]), 2%; in test [6] (setting [8]), 21%; in test [6] (at 50.0 µM), 74% (active).

Take `CCCCCCCCCCCCCCCCN[Si](NCCCCCCCCCCCCCCCC)(NCCCCCCCCCCCCCCCC)NCCCCCCCCCCCCCCCC`: the growth inhibition in test [1] (setting [7]) was 97% (active); in test [1] (setting [8]) it was 96% (active); in test [1] (at 50.0 µM), 85.5% (active); in test [2] (setting [7]), 99% (active); in test [2] (setting [8]), 96% (active); in test [2] (at 50.0 µM), 83.4% (active). For the same compound, the growth inhibition was 99% (active) in test [3] (setting [7]); 96% (active) in test [3] (setting [8]); 88.2% (active) in test [3] (at 50.0 µM); 98% (active) in test [4] (setting [7]); 95% (active) in test [4] (setting [8]); 85.5% (active) in test [4] (at 50.0 µM). Further, the growth inhibition is 99% (active) in test [5] (setting [7]); 97% (active) in test [5] (setting [8]); 86% (active) in test [5] (at 50.0 µM); 97% (active) in test [6] (setting [7]); 95% (active) in test [6] (setting [8]); 83.9% (active) in test [6] (at 50.0 µM).

In the case of `CC[O-].CC[O-].[O-]c1ccccc1C=Nc1ccccc1.[O-]c1ccccc1C=Nc1ccccc1.[Ti+4]`, the growth inhibition in test [1] (setting [7]) is 23%; in test [1] (setting [8]), 23%; in test [1] (at 50.0 µM), 50.5%; in test [2] (setting [7]), 22%; in test [2] (setting [8]), 22%; in test [2] (at 50.0 µM), 14.8%. In addition, the growth inhibition was 12% in test [3] (setting [7]); 12% in test [3] (setting [8]); 19.8% in test [3] (at 50.0 µM); 13% in test [4] (setting [7]); 13% in test [4] (setting [8]); 29.9% in test [4] (at 50.0 µM). Moreover, the growth inhibition in test [5] (setting [7]) is 12%; in test [5] (setting [8]), 12%; in test [5] (at 50.0 µM) it was 19.9%; in test [6] (setting [7]), 23%; in test [6] (setting [8]) it was 23%; in test [6] (at 50.0 µM) it was 19.9%.

`Cc1c(N)nc(C(CC(N)=O)NCC(N)C(N)=O)nc1C(=O)NC(C(=O)NC(C)C(O)C(C)C(=O)NC(C(=O)NCCc1nc(-c2nc(C(=O)NCCCNCCCc3ccccn3)cs2)cs1)C(C)O)C(OC1OC(CO)C(O)C(O)C1OC1OC(CO)C(O)C(OC(N)=O)C1O)c1cnc[nH]1` (configuration not stated): the growth inhibition in test [1] (setting [7]) was 98% (active); in test [1] (setting [8]), 99% (active); in test [1] (at 50.0 µM) it was 92.6% (active); in test [2] (setting [7]), 97% (active); in test [2] (setting [8]), 99% (active); in test [2] (at 50.0 µM), 93.4% (active). Besides, the growth inhibition was 98% (active) in test [3] (setting [7]); 99% (active) in test [3] (setting [8]); 93.7% (active) in test [3] (at 50.0 µM); 90% (active) in test [4] (setting [7]); 98% (active) in test [4] (setting [8]); 90.3% (active) in test [4] (at 50.0 µM). Also, the growth inhibition in test [5] (setting [7]) was 97% (active); in test [5] (setting [8]) it was 98% (active); in test [5] (at 50.0 µM), 93.3% (active); in test [6] (setting [7]), 98% (active); in test [6] (setting [8]) it was 99% (active); in test [6] (at 50.0 µM), 92% (active).

Turning to `Cc1ccc(O)c(C(c2cc(C)ccc2O)c2cc([N+](=O)[O-])ccc2O)c1`, the growth inhibition is 23% in test [1] (setting [7]); 97% (active) in test [1] (setting [8]); 90.9% (active) in test [1] (at 50.0 µM); 7% in test [2] (setting [7]); 99% (active) in test [2] (setting [8]); 93.1% (active) in test [2] (at 50.0 µM). The growth inhibition in test [3] (setting [7]) is 17%; in test [3] (setting [8]) it was 99% (active); in test [3] (at 50.0 µM) it was 40.5%; in test [4] (setting [7]), 17%; in test [4] (setting [8]), 99% (active); in test [4] (at 50.0 µM), 90.8% (active). Besides, the growth inhibition in test [5] (setting [7]) is 5%; in test [5] (setting [8]), 99% (active); in test [5] (at 50.0 µM), 91.8% (active); in test [6] (setting [7]), 24%; in test [6] (setting [8]), 97% (active); in test [6] (at 50.0 µM) it was 91.3% (active).

Regarding `O=C(NCCCl)Nc1c2ccccc2nc2ccccc12`, the growth inhibition was 15% in test [1] (setting [7]); 65% in test [1] (setting [8]); 72% (active) in test [1] (at 50.0 µM); 8% in test [2] (setting [7]); 39% in test [2] (setting [8]); 41% in test [2] (at 50.0 µM). Also, the growth inhibition in test [3] (setting [7]) is 4%; in test [3] (setting [8]), 23%; in test [3] (at 50.0 µM), 24.5%; in test [4] (setting [7]), 16%; in test [4] (setting [8]) it was 23%; in test [4] (at 50.0 µM) it was 31.4%. Also, the growth inhibition was -1% in test [5] (setting [7]); 19% in test [5] (setting [8]); 34.9% in test [5] (at 50.0 µM); 9% in test [6] (setting [7]); 41% in test [6] (setting [8]); 37% in test [6] (at 50.0 µM).
